The results in this text go back to PubChem BioAssay AID504832 (National Center for Advancing Translational Sciences (NCATS), 2011).

Hit rate of the full screen: of about 310,000 compounds, about 18,000 (5.8%) were called active. Inconclusive results (about 22%) are left out. The sample holds actives, similar compounds and a random draw of the others, so the mix is not that of the screen. Calls follow the shape of the dose curve; as a rule, active = well fitted inhibition curve with a large enough effect; inconclusive = small, poorly fitted or top-dose-only effect, or another doubt; inactive = no such curve, though single readings can be large or run the other way.
% is scaled to controls: 0 for no effect and ±100 for the full control effect; potency is read from the fitted curve at half-maximal effect.

This experiment can be described thus: Primary qHTS for delayed death inhibitors of the malarial parasite plastid, 48 hour incubation. Particulars: P. falciparum luciferase growth in erythrocytes; series mostly up to 28.7 µM; activity change, negative = inhibition: at the top concentration. From the text: The goal of this screen is to discover new antimalarial compounds that act by inhibiting the development of the apicoplast in the malarial parasite Plasmodium falciparum. The biochemical processes that make this organelle essential for erythrocytic stage parasites are not well understood. However, antibiotics such as azithromycin and tetracycline, which target the apicoplast translational machinery, have a potent antimalarial effect.
We have developed a cell-based assay that measures parasite growth based on the expression of an integrated copy of a firefly luciferase reporter. To detect small molecules that cause this "delayed death" phenotype, erythrocytes infected with the luciferase-expressing parasites were incubated with compounds for either one or two generations, corresponding to 48 and 96 hours, respectively. Compounds that inhibit parasite growth in the second generation, but not the first, should be enriched in antimalarials that target the apicoplast. Growth inhibition is detected by a decrease in luciferase activity.
Assay Provider: David Fidock and Eric Ekland, Columbia University
Keywords: NIH Roadmap, MLPCN, MLI, MLSMR, qHTS, NCGC, qHTS, malaria, luciferase, viability
Four microliters of culture medium (RPMI 1640 with 0.5% w/v Albumax (GIBCO), 24 mM sodium bicarbonate and 10 ug/mL gentamycin) were dispensed by a Multi-drop Combi into white solid 1536-well plates (Grenier) and 23 nL compound was added by a pin tool. Four microliters of infected erythrocytes (2% hematocrit, 0.1% parasitemia final concentration) in culture medium were dispensed and the plates incubated for 48 hours at 37 C in 5% CO2. Two microliters of luciferase detection reagent was added and luminescence was detected by a ViewLux (PerkinElmer) reader.
Background: In qHTS, concentration-response curves come from the screen itself.
For the compound `O=c1cc(CN2CCN(S(=O)(=O)/C=C/c3ccccc3)CC2)c2ccc(O)cc2o1`, the Potency was 13.1 µM (active). In the case of `S=C(NCCCc1ccccc1)Nc1ccc(Br)cc1`, the “activity change, negative = inhibition” value is -6.46% (inactive). For `O=C(NC(Cc1ccccc1)C(=O)O)/C(=C\c1ccccc1)NC(=O)c1ccco1` (stereo not given), the “activity change, negative = inhibition” value is 33.1% (inactive). As to `CC1=C(C(=O)NC2CC(C)(C)Cc3c2cnn3-c2ccc(C)cc2)OCCO1` (stereo not given), the “activity change, negative = inhibition” value is -13.1% (inactive). Still for that read-out and setting: the value for `O=C(CC1Nc2ccccc2NC1=O)Nc1ccccc1NC(=O)CC1Nc2ccccc2NC1=O` (stereo not given) was 76.8% (inactive). The same measure, in the same setting: for `CC1CCCCN1C(=O)CCS(=O)(=O)Cc1ccccc1` (stereo not given) the value was 11.6% (inactive). As for `COC(=O)c1ccc(NC(=O)CSc2nnc(C3CC3)n2C)cc1`, the “activity change, negative = inhibition” value was -5.32% (inactive). For `CC(=O)Nc1ccc(-c2csc(NC(=O)Nc3ccccc3)n2)cc1`, the “activity change, negative = inhibition” value was -5.54% (inactive).

Regarding `CCOc1ccc(CCNC(=O)CCc2nnc3ccc(N4CCCC4)nn23)cc1OCC`, the “activity change, negative = inhibition” value was -17.1% (inactive). Regarding `Cc1cc(Nc2ccc(Cl)cc2)nc(N2CCOCC2)n1`, the “activity change, negative = inhibition” value is 17.6% (inactive). Still for that read-out and setting: for `Cc1noc(C)c1C(=O)NCCc1ccc(S(N)(=O)=O)cc1` the value was -3.59% (inactive); for `Cc1cc(C)nc(S/C=C/C(=O)c2ccccc2)n1`, 0% (inactive); for `O=C(CN1C(=O)c2ccccc2S1(=O)=O)NC1CCCCC1`, 31% (inactive). As for `Cc1ccc(S(=O)(=O)N2CCN(C)CC2)cc1`, the “activity change, negative = inhibition” value was 0% (inactive). Take `c1ccc(Cc2ccc(OCCn3ccnc3)cc2)cc1`: the Potency is 9.28 µM (active).

`CC(C)C1N=C2c3ccccc3N=C(SCC(=O)c3ccc(O)c(O)c3)N2C1=O` (stereo not given): the Potency is 11.7 µM (active). Turning to `COc1ccccc1C(=O)N1CC2(C)CC1CC(C)(C)C2` (stereo not given), the “activity change, negative = inhibition” value was -29.8% (inactive). As to `CCCCOc1ccc(-c2ncc(C(=O)OCC)c(N)n2)cc1`, the “activity change, negative = inhibition” value is 158% (inactive). `CCOC(=O)c1ccccc1C(=O)N1CCOCCOCCOCC1`: the “activity change, negative = inhibition” value is 17% (inactive). As for `C/C(=N\Nc1nncc2ccccc12)c1ccc(Cl)c([N+](=O)[O-])c1`, the “activity change, negative = inhibition” value is 50.4% (inactive). Regarding `CN1CCN(CCCNC(=O)c2ccc(/C=C3\Oc4ccccc4N(Cc4ccc(Cl)cc4)C3=O)cc2)CC1`, the Potency was 1.65 µM (active). For the compound `COc1c(C)cc(C(=O)C2CCCN(S(=O)(=O)c3c(C)noc3C)C2)cc1C` (stereo not given), the Potency is 9.28 µM (active). On to `CS(=O)(=O)c1sc(C(=O)NC(=S)Nc2ccc(OC(F)(F)F)cc2)c2c1C=CCC2`, for which the Potency is 2.62 µM (active). Regarding `Cc1cccc(OCC(=O)NC2CC(C)(C)NC(C)(C)C2)c1`, the “activity change, negative = inhibition” value was 9.53% (inactive). Take `CC(C)n1c(SCC(=O)Nc2ccccc2N2CCCCC2)nc2c1c(=O)n(C)c(=O)n2C`: the “activity change, negative = inhibition” value was -8.49% (inactive). `CCc1ccc(C(CNc2nc(C(F)(F)F)nc3ccccc23)N(C)C)cc1` (stereo not given): the Potency was 11.7 µM (active).

Consider `Cn1nnnc1SCc1cc(=O)[nH]c2ccccc12`, for which the “activity change, negative = inhibition” value was 10.9% (inactive). Same read-out and setting: the value for `CC1CCCCN1CCCNC(=O)Cn1ncc2c([nH]c3ccccc32)c1=O` (stereo not given) was 33.3% (inactive); that for `Cc1ccc(Oc2nc3ccccc3n3c(C)nnc23)cc1` was 15.2% (inactive).

In the case of `CC1CCCCC1NC(=O)NC(=O)COC(=O)C1=NN(c2ccccc2)C(=O)CC1` (stereo not given), the “activity change, negative = inhibition” value is 3.43% (inactive). Consider `CCN(CC)CCOc1ccc2c(c1)C(=NNC(=O)c1ccccn1)c1cc(OCCN(CC)CC)ccc1-2`, for which the Potency is 0.37 µM (active). On to `O=C(Nc1ccc(Br)cc1)c1cc(S(=O)(=O)Nc2ccccn2)ccc1Cl`, for which the “activity change, negative = inhibition” value is 2.06% (inactive). Regarding `CC(=O)c1ccc(S(=O)(=O)N2CCC3(CC2)OCCO3)cc1`, the “activity change, negative = inhibition” value is -5.09% (inactive). As to `CC(=O)c1ccc(S(=O)(=O)NCc2nnnn2-c2ccccc2)cc1`, the “activity change, negative = inhibition” value was 4.77% (inactive).

In the case of `C=CCOc1ccc(/C=C2/C(=O)ON=C2C)cc1OCC`, the “activity change, negative = inhibition” value was 24.4% (inactive). The same measure, in the same setting: the value for `CN(Cc1c(F)cccc1Cl)C(=O)CNC(=O)c1ccc2c(c1)OCO2` was 24.5% (inactive); that for `Cn1cccc1/C=N/NC(=O)CNc1cccc2ccccc12` was -2.89% (inactive).

`Cc1ccc2[nH]c(=O)c(CN(C)S(=O)(=O)c3cccc4nonc34)cc2c1`: the “activity change, negative = inhibition” value was 21.1% (inactive). As for `Cc1nc2ccccc2c2oc(C(=O)NCC3CCCO3)cc12` (stereo not given), the “activity change, negative = inhibition” value was 2.28% (inactive). On to `COc1ccc(NC(=O)CNC(=O)Cc2ccccc2)cc1OC`, for which the “activity change, negative = inhibition” value is 27% (inactive).

Take `Cc1onc(C(=O)Nc2ccc3c(c2)OCO3)c1[N+](=O)[O-]`: the “activity change, negative = inhibition” value was -3.19% (inactive). In the case of `CSc1ccc(C(=O)C2CCCN(Cc3ccn[nH]3)C2)cc1` (stereo not given), the “activity change, negative = inhibition” value is 6.4% (inactive). The same measure, in the same setting: for `COc1cccc(N2CC(C(=O)NCc3n[nH]c(=O)c4ccccc34)CC2=O)c1` (stereo not given) the value was -12.8% (inactive). On to `COc1ccccc1C(=O)NC(=S)NC12CC3CC(CC(C3)C1)C2`, for which the “activity change, negative = inhibition” value was 10.8% (inactive). For the compound `COc1cc2[nH]c(=O)n(CCC(=O)NC3CCN(Cc4ccccc4)CC3)c(=O)c2cc1OC`, the “activity change, negative = inhibition” value is 21.7% (inactive).

As to `CCCC[C@@H]1CN=C(N)N1CCc1cc(C(F)(F)F)cc(C(F)(F)F)c1`, the Potency is 5.22 µM (active).

Regarding `COCCn1c(C)cc(C(=O)CSc2nnc(C3CC3)n2C2CC2)c1C`, the “activity change, negative = inhibition” value is -10.4% (inactive). The same measure, in the same setting: the value for `Cc1ccc(C)c(S(=O)(=O)N2CCN(C(=O)Nc3ccccc3)CC2)c1` was -25.1% (inactive); that for `COc1ccc(CNC(=O)COC(=O)c2c(C)nn(-c3ccccc3)c2C)cc1OC` was -4.91% (inactive). `COc1ccc(C(=O)CCc2ccccc2O)c(OC)c1`: the “activity change, negative = inhibition” value is 117% (inactive).
